The record followed here is PubChem BioAssay (Tox21).

Values without a mark were called inactive. Records with an inconclusive call do not appear. Activity calls are given as the source filed them. Unless noted, calls come from the whole dose curve; as a rule, active = well fitted curve in the direction sought with a large enough effect in the repeat runs; inconclusive = weak or mixed curves; inactive = no such curve, though single readings can be large; an effect the other way counts as inactive or inconclusive.

Experiment [1] in a line: qHTS assay to identify small molecule agonists of the estrogen receptor alpha (ER-alpha) signaling pathway in the presence of an antagonist - cell viability counter screen (AID 1259386).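 Note: series mostly up to about 92 µM; cells exposed to compounds for 22 h at 37 °C before the viability read; nearly all actives have a fitted effect of over 30% in size.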 In outline:
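Cells are starved of estrogens for 5 days in charcoal-stripped serum, seeded for 24hr and co-treated with ICI-182,780 (10.0nM final) and test compounds. After 22hr at 37C, viability is read as CellTiter-Fluor fluorescence.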
In general terms: qHTS replaces the single test concentration by a dilution series.

Experiment [2] addresses Progesterone receptor (Homo sapiens) (UniProt P06401). Kind of experiment: qHTS assay to identify small molecule agonists of the progesterone receptor (PR) signaling pathway (AID 1346784; calls by dose curve; note: nearly all actives have a fitted effect of over 30% in size). In outline: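 Cells (PR-UAS-bla HEK 293T, GripTite) were plated in assay medium containing 2% charcoal-stripped FBS and incubated 6 hr. Test compounds in DMSO were added for 16 hr at 37C. FRET substrate was then loaded for 2 hr at room temperature before fluorescence reading.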

The target is the same in experiment [3]. As to the kind of experiment: qHTS assay to identify small molecule antagonists of the progesterone receptor (PR) signaling pathway (AID 1346795; active = well fitted inhibition curve with a large enough effect in the signal ratio in the repeat runs, not every such curve was filed as active; the % refers to the signal ratio). In outline: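 Antagonist mode: compounds tested against 1 nM (final) promegestone stimulation in HEK293T cells expressing PR-UAS-bla reporter, 16 hr at 37C, 5% CO2; beta-lactamase activity detected via B/G FRET substrate after 2 hr at room temperature.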

Experiment [4] can be described thus: qHTS assay to identify small molecule antagonists of the progesterone receptor (PR) signaling pathway - cell viability counter screen (AID 1346798). Note: series mostly up to about 92 µM; nearly all actives have a fitted effect of over 50% in size. In outline: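 Counter screen for cytotoxicity: viability of PR-UAS-bla HEK293T cells was measured with CellTiter-Glo luminescence following 16 hr compound exposure in the presence of R5020.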
Experiment [5] can be described thus: qHTS assay to identify small molecule agonists of the progesterone receptor (PR) signaling pathway - cell viability counter screen (AID 1346799; calls by dose curve; note: nearly all actives have a fitted effect of over 45% in size). In outline:
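Cells (PR-UAS-bla HEK293T) are plated at 3,000/well in 2% charcoal-stripped FBS medium, rested 6 hr, dosed and incubated 16 hr at 37C. CellTiter-Glo is then added and luminescence measured after 30 min at room temperature.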

Experiment [6] is described as follows: qHTS assay to identify small molecule antagonists of the TGF-beta/Smad signaling pathway - cell viability counter screen (AID 1346824). Note: nearly all actives have a fitted effect of over 50% in size. In outline:
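SBE-bla HEK 293T cells, incubated overnight, then compound plus 0.25 ng/mL TGF-beta1 (stock added) for 5 hr at 37 C. Viability was read in the same wells by CellTiter-Glo luminescence after 30 min at room temperature.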

Experiment [7] in a line: qHTS assay to identify small molecule agonists of the TGF-beta/Smad signaling pathway - cell viability counter screen (AID 1346829). Note: top concentration of the series differs between compounds; nearly all actives have a fitted effect of over 45% in size. In outline: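 Tox21 qHTS format: SBE-bla HEK 293T cells treated with DMSO-dissolved compounds for 5 hr; CellTiter-Glo luminescence after 30 min at room temperature.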
Experiment [8] is described as follows: qHTS assay to identify small molecule agonists of the TGF-beta/Smad signaling pathway (AID 1346859; active = well fitted activation curve with a large enough effect in the signal ratio in the repeat runs, not every such curve was filed as active; the % refers to the signal ratio; note: series mostly up to about 77 µM). In outline: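 Reporter line: HEK 293T with stably integrated SBE-controlled beta-lactamase. Compound exposure lasts 5 hr at 37 C and 5% CO2; substrate loading follows for 2 hr at room temperature, with emission read at 460 and 530 nm.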
Experiment [9] concerns the target Thyrotropin-releasing hormone receptor (Homo sapiens) (UniProt P34981). As to the kind of experiment: qHTS assay to identify small molecule antagonists of the thyrotropin-releasing hormone receptor (TRHR) signaling pathway (AID 1346877; active = well fitted inhibition curve with a large enough effect in the repeat runs, not every such curve was filed as active; note: series mostly up to about 51 µM). In outline:
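Cells (TRHR-HEK293) are plated and kept 18 h at 37 °C/5% CO2. A calcium-sensitive dye is added for 2 h, compound follows for 5 min at room temperature, and TRH is then given at 1 nM final.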

For experiment [10] the target is unchanged. Kind of experiment: qHTS assay to identify small molecule agonists of the thyrotropin-releasing hormone receptor (TRHR) signaling pathway (AID 1346891; calls by dose curve;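 note: HEK293 cells expressing TRHR with calcium dye readout; series mostly up to about 58 µM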). In outline:
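Cells: TRHR-Hek293, seeded and incubated 18 h. Dye loading: 2 h at 37 °C. Compound added from DMSO stock by pin tool. Read-out: kinetic calcium fluorescence over 3 min.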

Experiment [11] in a line: Human pregnane X receptor (PXR) small molecule agonists, qHTS cell viability counter screen (AID 1346977). Note: nearly all actives have a fitted effect of over 50% in size. In outline:
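Cytotoxicity counter screen run in the same wells as the PXR luciferase assay, using PXR-Luc HepG2 cells in charcoal-stripped serum medium. Viability: CellTiter-Fluor fluorescence after 24hr compound treatment.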

The nature of experiment [12]: Caspase-3/7 induction in HepG2 cells by small molecules, qHTS assay (AID 1346978). Note: nearly all actives have a fitted effect of over 15% in size. In outline:
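Wild-type HepG2 cells, 2,000/well, settled 5 hr at 37 C and 5% CO2, then compound-treated for 17 hr; caspase-3/7 activity read by luminescent Caspase-Glo 3/7 after 30 min at room temperature.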

Experiment [13] is described as follows: Caspase-3/7 induction in CHO-K1 cells by small molecules, qHTS cell viability counter screen (AID 1346979). Note: nearly all actives have a fitted effect of over 35% in size. In outline:
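Cytotoxicity counter screen run in parallel with the caspase-3/7 assay: CHO-K1 cells, 16hr compound treatment at 37C, then CellTiter-Fluor for 1hr before fluorescence reading.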

Experiment [14] in a line: Caspase-3/7 induction in CHO-K1 cells by small molecules, qHTS assay (AID 1346980). Note: nearly all actives have a fitted effect of over 15% in size. In outline: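 Wild-type CHO-K1 cells exposed to compounds for 17hr at 37 C, 5% CO2. Caspase-3/7 activity then measured by Caspase-Glo 3/7 luminescence after 30min at room temperature.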
In experiment [15] the target is Nuclear receptor subfamily 1 group I member 2 (Homo sapiens) (UniProt O75469). As to the kind of experiment: Human pregnane X receptor (PXR) small molecule agonists, qHTS assay (AID 1346982). Note: nearly all actives have a fitted effect of over 35% in size. Note: potency is the fitted concentration of half-maximal effect. In outline:
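Agonist mode qHTS: PXR-Luc HepG2 cells plated 5 hr before DMSO-dissolved compounds were pinned in, cultured 24 hr at 37 C, 5% CO2; ONE-Glo luminescence readout.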

Experiment [16] concerns the target Cytochrome P450 2D6 (Homo sapiens) (UniProt P10635). As to the kind of experiment: Cytochrome P450 Family 2 Subfamily D Member 6 (CYP2D6) small molecule antagonists: luciferase reporter qHTS assay (AID 1671196). Note: series mostly up to about 120 µM; nearly all actives have a fitted effect of over 50% in size. In outline: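 P450-Glo format: CYP2D6 converts a proluciferin substrate to luciferin in an NADPH-driven reaction lasting 1 h at room temperature. Light output, proportional to CYP2D6 activity, reflects interference by test chemicals.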

Experiment [17] can be described thus: Caspase-3/7 induction in HepG2 cells by small molecules, qHTS cell viability counter screen (AID 1346981). Note: series mostly up to about 92 µM; nearly all actives have a fitted effect of over 30% in size. In outline: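 Steps: seed 2,000 HepG2 cells per well; incubate 5 hr at 37 C; pin-add compounds in DMSO; incubate 16 hr; add CellTiter-Fluor; after 1 hr at 37 C and 5% CO2, read fluorescence.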
Experiment [18] concerns the target Nuclear receptor subfamily 1 group I member 2 (Rattus norvegicus) (UniProt Q9R1A7). Kind of experiment: Rat pregnane X receptor (rPXR) activation by small molecules, qHTS assay (AID 1346983). Note: nearly all actives have a fitted effect of over 20% in size. The settings on record: rPXR luciferase reporter cells, One-Glo luminescence, 24 h; stronger effect = higher value. In outline: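 Cell-based rPXR activation assay: rPXR cells, 2,000 per well, rested 5hr at 37 C, then exposed to compounds in DMSO for 24 hr at 37 C. Luciferase activity read by One-Glo luminescence after 30 min at room temperature.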

The target in experiment [19] is Nuclear receptor subfamily 1 group I member 2 (Homo sapiens) (UniProt O75469). As to the kind of experiment: CYP3A4 induction through human pregnane X receptor (PXR) by small molecules, qHTS assay (AID 1346984). Note: nearly all actives have a fitted effect of over 40% in size. In outline: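 Steps: seed DPX-2 cells, 5 hr at 37C; pin-transfer compounds; 24 hr at 37C; add Luciferin-IPA (3uM final), 3 hr at 37C; add One-Glo, 30 min RT; read luminescence.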
Nuclear receptor subfamily 1 group I member 2 (Homo sapiens), sequence (O75469 whole entry, looked up): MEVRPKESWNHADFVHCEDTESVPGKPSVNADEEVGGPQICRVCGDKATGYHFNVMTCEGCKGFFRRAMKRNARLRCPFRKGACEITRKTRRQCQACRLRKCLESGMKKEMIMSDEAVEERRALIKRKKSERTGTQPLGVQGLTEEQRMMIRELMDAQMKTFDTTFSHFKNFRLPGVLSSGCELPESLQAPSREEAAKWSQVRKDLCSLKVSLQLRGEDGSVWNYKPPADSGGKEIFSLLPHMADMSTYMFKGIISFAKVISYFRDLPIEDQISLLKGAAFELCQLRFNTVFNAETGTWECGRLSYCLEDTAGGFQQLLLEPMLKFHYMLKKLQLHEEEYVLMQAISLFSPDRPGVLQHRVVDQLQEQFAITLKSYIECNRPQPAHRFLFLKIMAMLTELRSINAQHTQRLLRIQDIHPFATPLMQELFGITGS

For experiment [20] the target is unchanged. As to the kind of experiment: Human pregnane X receptor (PXR) activation by small molecules, qHTS assay (AID 1346985). Note: nearly all actives have a fitted effect of over 40% in size. In outline:
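DPX-2 cells (HepG2 co-transfected with a PXR response element and a CYP3A4-promoter luciferase construct) were seeded at 2,000 per well, rested 5 hr at 37C, then exposed to DMSO-dissolved compounds for 24 hr. Activation was read as luciferase luminescence.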
% is set by controls: 0 for no effect and ±100 for the full control effect.

Cytochrome P450 2D6 (Homo sapiens), sequence (P10635 whole entry, looked up): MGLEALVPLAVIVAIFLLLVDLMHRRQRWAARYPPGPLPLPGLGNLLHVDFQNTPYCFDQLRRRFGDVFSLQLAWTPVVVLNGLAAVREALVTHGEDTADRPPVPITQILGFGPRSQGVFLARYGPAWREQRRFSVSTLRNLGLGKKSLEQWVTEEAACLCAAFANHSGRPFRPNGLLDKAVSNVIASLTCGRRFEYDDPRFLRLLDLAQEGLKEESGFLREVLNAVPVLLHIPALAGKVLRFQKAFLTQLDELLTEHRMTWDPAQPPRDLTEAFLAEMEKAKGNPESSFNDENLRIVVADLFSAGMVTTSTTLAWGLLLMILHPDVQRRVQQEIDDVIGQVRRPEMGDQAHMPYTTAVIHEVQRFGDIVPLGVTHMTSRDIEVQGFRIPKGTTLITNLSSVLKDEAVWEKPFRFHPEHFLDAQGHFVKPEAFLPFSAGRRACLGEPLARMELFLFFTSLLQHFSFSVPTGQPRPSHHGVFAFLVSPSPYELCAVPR
Progesterone receptor (Homo sapiens), sequence (P06401 whole entry, looked up): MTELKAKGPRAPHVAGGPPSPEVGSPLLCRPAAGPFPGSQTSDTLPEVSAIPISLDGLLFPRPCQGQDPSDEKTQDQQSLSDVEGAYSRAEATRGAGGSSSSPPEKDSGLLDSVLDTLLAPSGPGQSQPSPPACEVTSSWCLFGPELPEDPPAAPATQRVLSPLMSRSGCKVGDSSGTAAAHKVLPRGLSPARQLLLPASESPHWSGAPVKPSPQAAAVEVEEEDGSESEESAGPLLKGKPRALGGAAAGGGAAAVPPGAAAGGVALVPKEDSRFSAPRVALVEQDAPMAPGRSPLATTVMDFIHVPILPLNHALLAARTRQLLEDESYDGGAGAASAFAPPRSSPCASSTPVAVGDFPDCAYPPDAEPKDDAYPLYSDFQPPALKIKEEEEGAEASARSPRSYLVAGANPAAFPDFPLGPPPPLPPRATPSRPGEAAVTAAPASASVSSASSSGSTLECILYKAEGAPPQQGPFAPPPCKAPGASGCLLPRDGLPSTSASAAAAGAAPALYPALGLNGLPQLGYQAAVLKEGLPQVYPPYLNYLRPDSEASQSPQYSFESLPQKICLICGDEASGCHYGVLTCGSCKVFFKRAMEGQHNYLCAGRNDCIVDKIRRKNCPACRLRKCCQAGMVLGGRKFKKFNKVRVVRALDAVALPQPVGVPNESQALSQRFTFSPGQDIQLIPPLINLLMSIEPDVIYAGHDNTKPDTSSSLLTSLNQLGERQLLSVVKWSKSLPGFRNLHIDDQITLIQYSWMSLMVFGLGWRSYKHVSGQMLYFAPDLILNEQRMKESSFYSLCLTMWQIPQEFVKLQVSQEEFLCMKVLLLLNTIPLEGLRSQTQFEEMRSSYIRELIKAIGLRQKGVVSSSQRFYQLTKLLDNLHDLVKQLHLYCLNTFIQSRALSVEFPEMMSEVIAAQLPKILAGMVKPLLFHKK
Thyrotropin-releasing hormone receptor (Homo sapiens), sequence (P34981 whole entry, looked up): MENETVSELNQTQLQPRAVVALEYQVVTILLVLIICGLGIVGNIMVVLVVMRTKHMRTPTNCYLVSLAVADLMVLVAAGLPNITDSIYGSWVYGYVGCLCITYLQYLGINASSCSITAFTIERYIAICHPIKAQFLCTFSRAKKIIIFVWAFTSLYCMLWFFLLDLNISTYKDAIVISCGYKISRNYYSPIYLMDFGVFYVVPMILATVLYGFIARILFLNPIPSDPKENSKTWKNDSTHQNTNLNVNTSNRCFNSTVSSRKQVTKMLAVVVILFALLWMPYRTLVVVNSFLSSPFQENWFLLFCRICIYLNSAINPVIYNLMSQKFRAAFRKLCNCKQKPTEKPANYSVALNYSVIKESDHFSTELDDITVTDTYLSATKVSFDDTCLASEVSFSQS
Nuclear receptor subfamily 1 group I member 2 (Rattus norvegicus), sequence (Q9R1A7 whole entry, looked up): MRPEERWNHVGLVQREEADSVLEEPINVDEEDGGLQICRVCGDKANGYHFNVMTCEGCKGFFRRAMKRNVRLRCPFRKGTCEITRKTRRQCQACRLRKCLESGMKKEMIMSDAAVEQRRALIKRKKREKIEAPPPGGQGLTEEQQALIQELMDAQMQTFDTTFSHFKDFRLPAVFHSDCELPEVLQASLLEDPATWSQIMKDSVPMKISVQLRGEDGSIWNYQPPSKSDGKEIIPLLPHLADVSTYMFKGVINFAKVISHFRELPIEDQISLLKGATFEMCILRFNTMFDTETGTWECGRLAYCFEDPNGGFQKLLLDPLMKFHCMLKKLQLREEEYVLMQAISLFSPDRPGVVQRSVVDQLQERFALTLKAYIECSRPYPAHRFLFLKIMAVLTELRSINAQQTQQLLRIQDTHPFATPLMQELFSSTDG

As for `CCCCCCCCCCOC(=O)c1ccccc1C(=O)OCCCCCCCC`, the Potency entry in experiment [1], in experiment [2], in experiment [3], in experiment [4], in experiment [5] and in experiment [6] was “inactive” each time. In addition, the Potency result in experiment [7], in experiment [8], in [9], in experiment [11], in [12] and in experiment [13] was “inactive” each time. Moreover, the Potency result in experiment [14], in [15] and in experiment [16] was “inactive” throughout. In experiment [10], the call was inactive.

Turning to `O=C(O)c1cc(=O)c2ccccc2o1`, the Potency entry in experiment [1], in [2], in experiment [3], in [4], in [5] and in experiment [6] was “inactive” in each case. Besides, the Potency result in [7], in [8], in experiment [9], in [11], in experiment [12] and in experiment [13] was “inactive” throughout. Besides, the Potency result in experiment [14], in [17], in experiment [15], in [19], in experiment [20] and in experiment [16] was “inactive” throughout. In addition, the outcome in [10] was inactive. Moreover, the max activation in experiment [18] was -0.583%.

`C=CCCC(=O)/C=C/C1C(C)=CCCC1(C)C` (stereo not given): the Potency entry in experiment [1], in experiment [2], in experiment [3], in experiment [4], in [5] and in [6] was “inactive” in each case. Moreover, the Potency result in [7], in experiment [8], in experiment [9], in [11], in [12] and in [13] was “inactive” in each case. Besides, the Potency result in experiment [14], in [17] and in experiment [16] was “inactive” throughout. The call in experiment [10] was inactive. Also, the Potency in [15] is 27.3 µM (active).

Consider `CCCC1CCC(=O)CC1`, for which the Potency entry in experiment [1], in experiment [2], in [3], in experiment [4], in experiment [5] and in experiment [6] was “inactive” each time. The Potency result in experiment [7], in [8], in experiment [9], in experiment [11], in experiment [12] and in experiment [13] was “inactive” in each case. Further, the Potency entry in experiment [14], in experiment [17], in experiment [15] and in [16] was “inactive” throughout. In experiment [10], the compound was classed as inactive.

For the compound `CCOC(=O)NNc1ccc(N(CC)CC(C)O)nn1` (stereo not given), the Potency result in experiment [1], in experiment [2], in [3], in experiment [4], in [5] and in experiment [6] was “inactive” in each case. For the same compound, the Potency entry in experiment [7], in [8], in [9], in [11], in [12] and in experiment [13] was “inactive” each time. For the same compound, the Potency entry in experiment [14], in [17], in [15] and in experiment [16] was “inactive” in each case. In addition, the call in [10] was inactive.

`NC(=O)c1cccc([N+](=O)[O-])c1`: the Potency result in experiment [1], in experiment [2], in experiment [3], in experiment [4], in experiment [5] and in experiment [6] was “inactive” in each case. Also, the Potency result in experiment [7], in [8], in experiment [9], in experiment [11], in experiment [12] and in [13] was “inactive” each time. Further, the Potency entry in experiment [14], in [17], in experiment [15] and in experiment [16] was “inactive” each time. In [10], the compound was classed as inactive.

Consider `C[C@H]1NCc2cc(-c3ccc4c(=O)c(C(=O)O)cn(C5CC5)c4c3OC(F)F)ccc21`, for which the activity change, negative = cytotoxicity was 1.35% [at 19 µM] in [1]; -2.19% [at 18.9 µM] in [4]; -10.9% [at 19 µM] in experiment [5]; 0.347% [at 15.8 µM] in experiment [7]; 2.7% [at 19 µM] in experiment [11]; 0.359% [at 19 µM] in experiment [13]. The activity change, negative = cytotoxicity in experiment [17] is -1.4% [at 19 µM]. Also, the activation was -1.22% [at 19 µM] in experiment [2], -4.87% [at 15.8 µM] in [8], 0.004% [at 11.8 µM] in experiment [10] and -6.61% [at 19 µM] in [15]. For the same compound, the activity change, negative = inhibition in [3] is 2.98% [at 18.9 µM]. Further, the viability change, negative = cytotoxic in experiment [6] is -2.18% [at 15.8 µM]. In [9], the activity, negative = inhibition is 5.68% [at 10.5 µM]. For the same compound, in experiment [12], the caspase activation was -1.73% [at 19 µM]. In addition, the caspase-3/7 activation in experiment [14] was 0.0016% [at 19 µM].
